Values without a mark were called inactive. Records with an inconclusive call do not appear. Entries that show only a call come without a potency. Calls of active or inactive are those of the source. Unless noted, the call rests on the fitted dose curve; in most records, active means well fitted curve in the direction sought with a large enough effect in the repeat runs; inconclusive means weak or mixed curves; inactive means no such curve, though single readings can be large; an effect the other way counts as inactive or inconclusive.
Assays:
[1] = qHTS assay for small molecule agonists of the p53 signaling pathway - cell viability (AID 651633; calls by dose curve;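 further: p53RE-bla HCT reporter cells with a stable beta-lactamase p53 reporter; series mostly up to about 83 µM; nearly all actives have a fitted effect of over 30% in size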)
Outline: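 p53RE-bla cells, seeded at 4,000 per well and rested 5 h at 37 C/5% CO2, received compounds in DMSO for 16 h at 37 C. CellTiter-Glo was then added, and luminescence was read after 30 min at room temperature to gauge cytotoxicity.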

[2] = qHTS assay for small molecules that induce genotoxicity in human embryonic kidney cells expressing luciferase-tagged ATAD5 - cell viability (AID 651634; calls by dose curve; further: nearly all actives have a fitted effect of over 25% in size)
Outline: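 Cells (HEK293T, luciferase-tagged ATAD5) are seeded at 2,000 per well, dosed with compound or DMSO vehicle, and incubated 15.5 hr at 37C and 5% CO2. CellTiter-Fluor is added for 30 min before fluorescence is measured.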

[3] = qHTS assay for small molecule disruptors of the mitochondrial membrane potential - cell viability (AID 720634; calls by dose curve;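 further: human HepG2 liver cancer cells; series mostly up to about 83 µM; nearly all actives have a fitted effect of over 20% in size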)
Outline: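 Cytotoxicity was measured by ATP quantitation in HepG2 wells that had first been treated with compound for 1 hr and stained with m-MPI dye; CellTiter-Glo incubation was 30 min at room temperature.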

[4] = qHTS assay for small molecule disruptors of the mitochondrial membrane potential (AID 720635); further: potency means the concentration at half of the fitted maximal effect
Outline: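 HepG2 cells (2,000/well) attached overnight at 37C, then took compound for 1 hr at 37C, 5% CO2. Mito-MPS dye was added for 30 min; fluorescence was read at 490/535 nm (monomers) and 540/590 nm (aggregates).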

[5] = qHTS assay to test for compound auto fluorescence at 590 nm (red) in HepG2 cells (AID 720674)
Outline: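 Compound auto-fluorescence is scored relative to Rose Bengal sodium, measured at 540/590 nm in live HepG2 cultures after 1 hr compound contact (37 C, 5% CO2).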

[6] = qHTS assay to test for compound auto fluorescence at 535 nm (green) in HepG2 cells (AID 720675)
[7] = qHTS assay to test for compound auto fluorescence at 460 nm (blue) in HEK293 cells (AID 720678)
Outline: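 Blue-channel (Ex/Em 405/460 nm) intensity measured in HEK293 cultures after overnight compound exposure at 37C; signal expressed relative to triamterene. Cells plated 2,000 per well in 10% dialyzed FBS medium and allowed 4-5 hr to attach.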

[8] = qHTS assay to test for compound auto fluorescence at 590 nm (red) in HEK293 cells (AID 720679)
Outline: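 Red-channel autofluorescence (Ex/Em 540/590 nm; Rose Bengal sodium reference) was measured after overnight 37C, 5% CO2 exposure of attached HEK293 cells, 2,000 per well in medium with 10% dialyzed FBS.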

[9] = qHTS assay to test for compound auto fluorescence at 535 nm (green) in HEK293 cells (AID 720680)
[10] = qHTS assay to test for compound auto fluorescence at 460 nm (blue) in HEK293 cell free culture (AID 720681)
Outline: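 Test compounds were pinned into cell-free culture medium (DMEM with 10% FBS) and fluorescence was read directly at Ex/Em 405/460 nm. Signals were expressed as fluorescence equivalents of triamterene, with DMSO vehicle as control.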

[11] = qHTS assay to test for compound auto fluorescence at 535 nm (green) in HEK293 cell free culture (AID 720682)
Outline: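 Green-channel intensity (Ex/Em 485/535 nm) was recorded from compound-treated wells containing only DMEM with 10% FBS. Fluorescein provided the equivalency standard.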

[12] = qHTS assay to test for compound auto fluorescence at 590 nm (red) in HEK293 cell free culture (AID 720683)
Outline: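 Tox21 10K library compounds were pinned into cell-free DMEM with 10% FBS and fluorescence was read at excitation 540 nm. Activity is expressed as Rose Bengal sodium equivalency.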

[13] = qHTS assay to test for compound auto fluorescence at 590 nm (red) in HepG2 cell free culture (AID 720684)
Outline: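 Ex 540 / Em 590 nm read of compound in cell-free MEM (10% FBS). Rose Bengal sodium reference.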

[14] = qHTS assay to test for compound auto fluorescence at 460 nm (blue) in HepG2 cell free culture (AID 720685)
Outline: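 Cell-free plates of MEM plus 10% FBS received 23 nL compound or DMSO vehicle; blue-channel (405/460 nm) intensity scored against triamterene as reference fluorophore.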

[15] = qHTS assay to test for compound auto fluorescence at 535 nm (green) in HepG2 cell free culture (AID 720686)
[16] = qHTS assay to test for compound auto fluorescence at 460 nm (blue) in HepG2 cells (AID 720687)
Outline: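 Cells (2,000/well in MEM with 10% FBS) attached overnight at 37 C, then were exposed to compound or DMSO for 1 hr at 37 C, 5% CO2. Fluorescence read at Ex/Em 405/460 nm, expressed as triamterene-equivalent signal.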

[17] = qHTS assay for small molecules that induce genotoxicity in human embryonic kidney cells expressing luciferase-tagged ATAD5 (AID 651632); further: nearly all actives have a fitted effect of over 15% in size
Outline: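 Cells were seeded at 2,000 per well, dosed with compound, and incubated 16 hr at 37C in 5% CO2. Luciferase activity was then quantified after a 30 min room-temperature incubation with Amplite.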

[18] = molecular target: Glucocorticoid receptor (Homo sapiens) (UniProt P04150); assay: qHTS assay to identify small molecule agonists of the glucocorticoid receptor (GR) signaling pathway (AID 720691; active means well fitted activation curve with a large enough effect in the signal ratio in the repeat runs, not every such curve was filed as active; the % refers to the signal ratio)
Outline: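 Steps: seed GR-bla HeLa cells, incubate 4 h at 37 C/5% CO2; pin-transfer DMSO-dissolved compounds; incubate 18 h at 37 C; add LiveBLAzer B/G FRET substrate; after 2 h at room temperature, measure fluorescence.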

[19] = molecular target: Glucocorticoid receptor (Homo sapiens) (UniProt P04150); assay: qHTS assay to identify small molecule antagonists of the glucocorticoid receptor (GR) signaling pathway (AID 720692; active means well fitted inhibition curve with a large enough effect in the signal ratio in the repeat runs, not every such curve was filed as active; the % refers to the signal ratio)
Outline: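 Antagonism was scored as loss of dexamethasone-driven (5 nM final) reporter signal in HeLa cells bearing a glucocorticoid response element–beta-lactamase construct, after 18 h compound exposure at 37 C and 2 h FRET substrate loading.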

Chain of Glucocorticoid receptor (Homo sapiens) (P04150 whole entry, looked up): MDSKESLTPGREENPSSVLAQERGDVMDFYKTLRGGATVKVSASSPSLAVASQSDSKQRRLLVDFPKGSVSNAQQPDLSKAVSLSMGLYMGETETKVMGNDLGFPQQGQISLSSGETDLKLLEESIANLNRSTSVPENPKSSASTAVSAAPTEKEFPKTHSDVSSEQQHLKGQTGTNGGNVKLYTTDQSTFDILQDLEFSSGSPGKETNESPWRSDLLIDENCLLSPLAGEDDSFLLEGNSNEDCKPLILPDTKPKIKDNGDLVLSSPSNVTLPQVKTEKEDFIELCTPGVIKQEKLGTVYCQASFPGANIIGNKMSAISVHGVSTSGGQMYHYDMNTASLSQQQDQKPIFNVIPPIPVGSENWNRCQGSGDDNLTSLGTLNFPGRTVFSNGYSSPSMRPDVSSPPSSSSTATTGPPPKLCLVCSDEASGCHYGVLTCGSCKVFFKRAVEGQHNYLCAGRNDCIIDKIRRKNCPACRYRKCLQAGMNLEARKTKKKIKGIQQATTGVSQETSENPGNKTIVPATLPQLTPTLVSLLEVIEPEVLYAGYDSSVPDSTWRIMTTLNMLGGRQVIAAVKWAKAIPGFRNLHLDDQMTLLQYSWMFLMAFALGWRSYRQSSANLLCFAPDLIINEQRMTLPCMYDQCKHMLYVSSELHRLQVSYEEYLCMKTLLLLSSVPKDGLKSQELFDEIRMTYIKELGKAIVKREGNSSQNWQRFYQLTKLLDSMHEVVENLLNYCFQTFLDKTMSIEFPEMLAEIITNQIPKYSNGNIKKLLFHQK

| Structure (SMILES) | Potency [1] | Potency [2] | Potency [3] | Potency [4] | outcome [5] | outcome [6] | Potency [7] | outcome [8] | outcome [9] | Potency [10] | outcome [11] | outcome [12] | outcome [13] | Potency [14] | outcome [15] | Potency [16] | Potency [17] | Potency [18] | Potency [19] |
| --- | --- | --- | --- | --- | --- | --- | --- | --- | --- | --- | --- | --- | --- | --- | --- | --- | --- | --- | --- |
| CNc1ncnc2nc[nH]c12 | inactive | inactive | inactive | 2480 nM (active) | inactive | inactive | inactive | inactive | inactive | inactive | inactive | inactive | inactive | inactive | inactive | inactive |  |  |  |
| C=C[Si](OC)(OC)OC |  | inactive | inactive | inactive |  | inactive | inactive | inactive |  | inactive | inactive | inactive | inactive | inactive | inactive | inactive | inactive | inactive | inactive |
| C=CCOCC(O)CS(=O)(=O)O (stereo not drawn) |  |  | inactive |  | inactive | inactive | inactive | inactive | inactive | inactive | inactive | inactive | inactive | inactive | inactive |  | inactive |  |  |
| CC(C)COC(=O)C(C)C |  | inactive | inactive | inactive | inactive | inactive | inactive | inactive | inactive | inactive | inactive | inactive | inactive | inactive | inactive | inactive | inactive | inactive | inactive |
